Assay results taken from PubChem BioAssay (NCATS).
Several values for one entry are separate records, joined by “and”; a condition that tells them apart may be missing. Identical values can stand only once. Results filed as inconclusive are left out. Activity calls are given as the source filed them. Unless noted, calls follow the shape of the dose curve; as a rule, active = well fitted curve in the direction sought with a large enough effect; inconclusive = small, poorly fitted or top-dose-only effect, or another doubt; inactive = no such curve, though single readings can be large; an effect the other way counts as inactive or inconclusive.

Experiments:
[1] = molecular target: Cytochrome P450 1A2 (Homo sapiens) (UniProt P05177); assay: p450-cyp1a2 (AID 410; calls by dose curve; also: potency is read from the fitted curve at half-maximal effect;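 as to activity change, negative = inhibition: -100% = full effect of reference inhibitor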)
Chain of Cytochrome P450 1A2 (Homo sapiens) (P05177 whole entry, looked up): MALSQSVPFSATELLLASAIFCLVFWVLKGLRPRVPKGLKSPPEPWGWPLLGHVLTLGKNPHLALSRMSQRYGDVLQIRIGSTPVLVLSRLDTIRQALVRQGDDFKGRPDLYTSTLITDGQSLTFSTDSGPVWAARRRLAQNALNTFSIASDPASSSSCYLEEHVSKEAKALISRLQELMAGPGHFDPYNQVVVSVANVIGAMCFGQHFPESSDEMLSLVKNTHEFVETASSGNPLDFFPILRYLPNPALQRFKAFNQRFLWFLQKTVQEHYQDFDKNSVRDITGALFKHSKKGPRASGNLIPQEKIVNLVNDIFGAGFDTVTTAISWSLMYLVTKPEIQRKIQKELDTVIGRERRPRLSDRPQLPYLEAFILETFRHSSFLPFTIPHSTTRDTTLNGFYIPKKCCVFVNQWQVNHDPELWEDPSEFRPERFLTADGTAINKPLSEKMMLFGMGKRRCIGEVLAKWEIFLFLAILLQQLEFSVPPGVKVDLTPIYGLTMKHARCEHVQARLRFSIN
Method in brief: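 Human CYP1A2 (20nM) demethylated Luciferin-ME at its Km (100uM) in 100mM KPO4. After 10 min compound preincubation, NADPH regeneration ran the reaction 60 min at room temperature. Luciferin was read by luminescence, normalized to 57 uM furafylline.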

[2] = molecular target: Glucocorticoid receptor (Homo sapiens) (UniProt P04150); assay: GR-GFP Redistribution (AID 450;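 active = compounds whose dose series gives a full or clear partial fitted curve of increased nuclear translocation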; also: potency is read from the fitted curve at half-maximal effect); settings: U2OS GR-GFP nuclear translocation, laser cytometry, 2 h
Chain of Glucocorticoid receptor (Homo sapiens) (P04150 whole entry, looked up, the tested form may be a part): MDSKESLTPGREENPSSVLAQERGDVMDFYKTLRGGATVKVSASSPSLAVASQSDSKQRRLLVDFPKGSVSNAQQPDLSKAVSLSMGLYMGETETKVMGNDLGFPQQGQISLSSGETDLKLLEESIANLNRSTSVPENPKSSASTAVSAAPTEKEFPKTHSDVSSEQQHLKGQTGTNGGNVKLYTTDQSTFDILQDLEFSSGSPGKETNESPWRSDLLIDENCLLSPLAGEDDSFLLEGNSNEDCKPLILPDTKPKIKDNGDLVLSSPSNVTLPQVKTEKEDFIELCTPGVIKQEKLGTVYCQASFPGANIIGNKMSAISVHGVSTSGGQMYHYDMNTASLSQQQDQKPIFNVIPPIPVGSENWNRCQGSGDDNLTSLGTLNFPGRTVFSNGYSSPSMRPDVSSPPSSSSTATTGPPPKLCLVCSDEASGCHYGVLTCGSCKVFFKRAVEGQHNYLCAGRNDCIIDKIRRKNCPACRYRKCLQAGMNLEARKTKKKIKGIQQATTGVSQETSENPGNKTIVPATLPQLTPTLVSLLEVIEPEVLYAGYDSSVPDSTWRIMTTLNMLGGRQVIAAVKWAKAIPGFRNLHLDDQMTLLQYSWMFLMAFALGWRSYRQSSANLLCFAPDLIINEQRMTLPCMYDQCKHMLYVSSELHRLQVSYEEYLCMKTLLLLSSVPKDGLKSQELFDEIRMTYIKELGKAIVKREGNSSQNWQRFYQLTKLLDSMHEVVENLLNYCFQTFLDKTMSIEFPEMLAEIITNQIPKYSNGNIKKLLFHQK

[3] = molecular target: Glucocorticoid receptor (Homo sapiens) (UniProt P04150); assay: GR-EFC Redistribution (AID 451; calls by dose curve; also: potency is read from the fitted curve at half-maximal effect); settings: CHO-K1 GR-EFC translocation, beta-gal luminescence, 2 h
Method in brief: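 CHO-K1 cells stably expressing nuclear-localized β-gal enzyme acceptor and GR fused C-terminally to the enzyme donor fragment; ligand-driven nuclear translocation restores β-gal by complementation. Compounds titrated up to 46 uM final, 2 h at 37 °C; luminescence read.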

[4] = molecular target: Mitogen-activated protein kinase 10 (Mus musculus) (UniProt Q61831); assay: JNK3 AlphaScreen Assay (AID 530; active = well fitted curve in either direction with a large enough effect, not every such curve was filed as active;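 also: kinase came from lysate of stimulated human HepG2 cells; signal reports phosphorylation of biotinylated GST-cJun 1-79 at Ser73 with 10 µM ATP; % is scaled to controls: 0 for no effect and ±100 for the full control effect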)
Method in brief: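 JNK3 came from HepG2 lysates pre-activated with IL-1beta and TNF-alpha and phosphorylated biotinylated GST-cJun (1-79) at 10 uM ATP, pH 7.6, room temperature. Compounds were titrated. AlphaScreen signal used anti-phospho-cJun (Ser73) antibody.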

[5] = molecular target: Cytochrome P450 3A4 (Homo sapiens) (UniProt P08684); assay: qHTS Assay for Activators of Cytochrome P450 3A4 (AID 885); also: nearly all actives have a fitted effect of over 65% in size
Chain of Cytochrome P450 3A4 (Homo sapiens) (P08684 whole entry, looked up): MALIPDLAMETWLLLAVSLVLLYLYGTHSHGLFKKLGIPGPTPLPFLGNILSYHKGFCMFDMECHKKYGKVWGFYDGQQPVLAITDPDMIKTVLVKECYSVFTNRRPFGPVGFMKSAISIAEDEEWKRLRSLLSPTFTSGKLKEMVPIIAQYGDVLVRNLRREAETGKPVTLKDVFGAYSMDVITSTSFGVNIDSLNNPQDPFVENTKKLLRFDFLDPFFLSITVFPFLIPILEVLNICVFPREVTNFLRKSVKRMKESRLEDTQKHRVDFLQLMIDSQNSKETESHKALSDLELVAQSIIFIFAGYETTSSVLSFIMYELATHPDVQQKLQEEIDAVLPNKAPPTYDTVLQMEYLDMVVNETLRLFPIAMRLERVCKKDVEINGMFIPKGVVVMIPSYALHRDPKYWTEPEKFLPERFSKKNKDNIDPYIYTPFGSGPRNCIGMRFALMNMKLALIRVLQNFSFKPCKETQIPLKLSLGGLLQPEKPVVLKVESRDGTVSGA
Method in brief: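 Human CYP3A4 (20 nM) with Luciferin-PPXE at 25 uM (its KM) in 200 mM KPO4; 10 min compound preincubation, then NADPH regeneration and 60 min reaction at RT. Luciferin read by luminescence; normalized to 57 uM ketoconazole full inhibition.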

[6] = qHTS Assay for Lipid Storage Modulators (AID 1519; calls by dose curve; also: potency is read from the fitted curve at half-maximal effect; as to activity change, negative = inhibition: % is scaled to controls: 0 for no effect and ±100 for the full control effect); settings: Drosophila S3 cells, BODIPY lipid droplet/cell ratio, laser cytometry, cells loaded with oleic acid; for activity change, negative = inhibition: at 57.5 µM (top of the series)
Method in brief: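 Cells seeded at 5,000 per well were treated with compounds over a concentration series and loaded with oleic acid (400 uM, as added). Lipid droplet fluorescence (488 nm excitation, 500-530 nm channel) was read by laser-scanning cytometry and normalized to 20 uM Triacsin C.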

[7] = molecular target: Ubiquitin carboxyl-terminal hydrolase 1 (Homo sapiens) (UniProt O94782); assay: Inhibitors of USP1/UAF1: Pilot qHTS (AID 504865);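 also: rhodamine fluorescence freed from ubiquitin-rhodamine substrate followed over time; top concentration of the series differs between compounds; % is scaled to controls: 0 for no effect and ±100 for the full control effect; nearly all actives have a fitted effect of over 35% in size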
Chain of Ubiquitin carboxyl-terminal hydrolase 1 (Homo sapiens) (O94782 whole entry, looked up): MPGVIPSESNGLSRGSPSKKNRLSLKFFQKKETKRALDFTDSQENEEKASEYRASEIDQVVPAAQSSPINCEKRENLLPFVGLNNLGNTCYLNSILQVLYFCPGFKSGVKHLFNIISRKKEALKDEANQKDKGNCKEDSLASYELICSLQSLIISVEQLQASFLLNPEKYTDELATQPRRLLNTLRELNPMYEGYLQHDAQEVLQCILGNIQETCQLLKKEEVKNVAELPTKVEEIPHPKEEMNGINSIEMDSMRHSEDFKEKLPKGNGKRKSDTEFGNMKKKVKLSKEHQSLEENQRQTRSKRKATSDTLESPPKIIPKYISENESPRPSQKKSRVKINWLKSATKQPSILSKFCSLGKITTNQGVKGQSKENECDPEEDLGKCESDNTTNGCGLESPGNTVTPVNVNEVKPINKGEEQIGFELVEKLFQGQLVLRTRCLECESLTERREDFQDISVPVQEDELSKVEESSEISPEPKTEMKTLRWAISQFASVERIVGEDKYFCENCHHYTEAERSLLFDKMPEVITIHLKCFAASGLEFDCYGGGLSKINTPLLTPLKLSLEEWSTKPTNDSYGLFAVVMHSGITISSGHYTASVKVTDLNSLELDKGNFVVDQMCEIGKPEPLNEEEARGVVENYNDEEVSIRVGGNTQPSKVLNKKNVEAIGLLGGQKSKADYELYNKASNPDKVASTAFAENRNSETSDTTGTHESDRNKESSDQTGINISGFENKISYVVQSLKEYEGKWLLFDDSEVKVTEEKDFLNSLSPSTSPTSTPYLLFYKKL
Method in brief: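 1nM USP1/UAF1 + cpd, 15 min RT; start w/ Ub-Rho 150nM final; kinetic FL 480/540 nm, 6 reads q60 s. Buffer 50mM HEPES pH 7.8, 0.5mM EDTA, 1mM TCEP, 0.01% Tween-20, 0.1 mg/ml BSA.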

[8] = molecular target: DNA dC->dU-editing enzyme APOBEC-3G (Homo sapiens) (UniProt Q9HC16); assay: qHTS for inhibitors of Vif-A3G interactions: Validation (AID 588379); also: 0% is about no effect
Chain of DNA dC->dU-editing enzyme APOBEC-3G (Homo sapiens) (Q9HC16 whole entry, looked up): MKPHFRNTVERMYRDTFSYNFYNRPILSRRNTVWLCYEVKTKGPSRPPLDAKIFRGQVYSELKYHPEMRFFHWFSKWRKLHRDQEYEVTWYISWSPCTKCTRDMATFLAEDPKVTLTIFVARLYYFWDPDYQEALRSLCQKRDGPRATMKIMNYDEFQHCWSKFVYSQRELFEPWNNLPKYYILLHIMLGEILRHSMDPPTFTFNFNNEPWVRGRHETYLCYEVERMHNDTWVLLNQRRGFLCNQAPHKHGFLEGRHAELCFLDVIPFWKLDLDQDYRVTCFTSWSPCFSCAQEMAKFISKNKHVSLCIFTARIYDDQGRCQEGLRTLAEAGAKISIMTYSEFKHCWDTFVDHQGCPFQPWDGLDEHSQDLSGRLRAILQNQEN
Method in brief: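 HeLa cells stably expressing Vif and A3G-eYFP, 700 cells/well, incubated overnight at 37 deg C, then exposed to compound overnight at 37 deg C. Inhibition of Vif-mediated degradation read as increased yellow fluorescence (Ex 488/Em 500-530) by laser-scanning cytometry.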

[9] = system: Zika virus NS2B-NS3 protease; assay: Primary screen GU AMC qHTS for Zika virus inhibitors (AID 1347154); also: nearly all actives have a fitted effect of over 70% in size; also: potency is read from the fitted curve at half-maximal effect;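 as to activity change, negative = inhibition: 0% = no-inhibitor control and -100% = no-enzyme control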
Method in brief: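 Unlinked Zika NS2B hydrophilic domain/NS3 protease domain noncovalent complex (25 nM final) in 10 mM Tris-HCl pH 8.0, 0.01% Tween 20, with AMC peptide substrate. Fluorescence (ex 340, em 450 nm) change over 15 min, room temperature; percent inhibition fitted to 4-parameter Hill equation.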

[10] = Primary qHTS for small molecule stabilizers of the endoplasmic reticulum resident proteome: Secreted ER Calcium Modulated Protein (SERCaMP) assay (AID 1508630); also: potency is read from the fitted curve at half-maximal effect; as to activity change, negative = inhibition: % is scaled to controls: 0 for no effect and ±100 for the full control effect
Method in brief: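 GLuc-SERCaMP-expressing SH-SY5Y cells, pretreated 16 h with compound, are challenged with thapsigargin to empty ER calcium stores; after 4 h, coelenterazine is added directly to the medium and luminescence is imaged.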

[11] = molecular target: 3',5'-cyclic-AMP phosphodiesterase 4B (Homo sapiens) (UniProt Q07343); assay: qHTS Assay for Inhibitors of PDE-IV (AID 607; active = well fitted activation curve with a large enough effect in the main read-out, with a control signal flat, not every such curve was filed as active; also: % of control where 0% means no effect)
Chain of 3',5'-cyclic-AMP phosphodiesterase 4B (Homo sapiens) (Q07343 whole entry, looked up): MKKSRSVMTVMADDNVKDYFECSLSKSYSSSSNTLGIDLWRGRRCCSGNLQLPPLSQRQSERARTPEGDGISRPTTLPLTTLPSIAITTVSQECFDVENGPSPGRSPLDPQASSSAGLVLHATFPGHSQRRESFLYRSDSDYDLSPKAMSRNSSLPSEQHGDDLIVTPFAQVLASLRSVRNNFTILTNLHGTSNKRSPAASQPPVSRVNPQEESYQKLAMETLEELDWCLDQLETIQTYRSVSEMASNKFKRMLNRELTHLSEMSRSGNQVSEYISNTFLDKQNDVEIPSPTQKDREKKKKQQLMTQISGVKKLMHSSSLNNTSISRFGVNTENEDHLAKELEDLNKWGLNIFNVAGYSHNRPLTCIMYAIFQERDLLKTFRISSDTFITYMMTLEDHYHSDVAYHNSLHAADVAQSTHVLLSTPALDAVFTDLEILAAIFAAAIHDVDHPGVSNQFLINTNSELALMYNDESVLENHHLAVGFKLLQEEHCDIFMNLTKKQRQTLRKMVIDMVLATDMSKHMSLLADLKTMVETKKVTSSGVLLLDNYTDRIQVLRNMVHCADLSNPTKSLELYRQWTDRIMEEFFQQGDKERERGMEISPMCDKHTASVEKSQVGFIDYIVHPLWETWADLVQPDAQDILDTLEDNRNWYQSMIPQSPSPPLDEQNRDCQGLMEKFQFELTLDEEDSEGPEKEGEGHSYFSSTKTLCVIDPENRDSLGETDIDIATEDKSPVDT
Method in brief: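 HEK293 ACTOne cells with CNG channel (1000/well), endogenous PDE4; membrane potential dye, compounds up to 22.9 uM final. Fluorescence Ex 535/Em 590; RO 20-1724 (100 uM final) as reference.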

[12] = molecular target: Guanine nucleotide-binding protein G(i) subunit alpha-1 (Homo sapiens) (UniProt P63096); assay: qHTS Assay for Inhibitors of RGS12 GoLoco Motif Activity (Green Fluorophore) (AID 879);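 also: 0% = labeled peptide with Gαi1 and full inhibition = labeled peptide alone without protein; negative values mean loss of peptide binding seen as reduced polarization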
Chain of Guanine nucleotide-binding protein G(i) subunit alpha-1 (Homo sapiens) (P63096 whole entry, looked up): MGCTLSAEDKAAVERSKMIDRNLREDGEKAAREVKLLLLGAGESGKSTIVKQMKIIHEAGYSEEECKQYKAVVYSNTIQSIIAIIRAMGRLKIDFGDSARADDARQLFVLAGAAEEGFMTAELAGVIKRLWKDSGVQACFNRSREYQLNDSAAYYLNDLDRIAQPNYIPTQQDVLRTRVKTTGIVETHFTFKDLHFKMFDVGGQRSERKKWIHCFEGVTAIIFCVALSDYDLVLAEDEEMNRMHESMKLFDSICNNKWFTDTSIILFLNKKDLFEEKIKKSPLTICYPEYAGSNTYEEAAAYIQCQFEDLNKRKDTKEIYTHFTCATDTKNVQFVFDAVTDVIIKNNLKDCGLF
Method in brief: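 Fluorescence polarization assay: 50 nM Gαi1 with 10 nM FITC-labeled RGS12 GoLoco peptide in 10 mM Tris pH 7.5, 150 mM NaCl, 0.1 mM GDP, 0.05% NP40, 10 min at room temperature with compound.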

[13] = molecular target: Pyruvate kinase (Leishmania mexicana) (UniProt Q27686); assay: qHTS Validation Assay for Inhibitors of Leishmania Mexicana Pyruvate Kinase (AID 945);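 also: 0% = DMSO only neutral control wells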
Chain of Pyruvate kinase (Leishmania mexicana) (Q27686 2-499 E452W): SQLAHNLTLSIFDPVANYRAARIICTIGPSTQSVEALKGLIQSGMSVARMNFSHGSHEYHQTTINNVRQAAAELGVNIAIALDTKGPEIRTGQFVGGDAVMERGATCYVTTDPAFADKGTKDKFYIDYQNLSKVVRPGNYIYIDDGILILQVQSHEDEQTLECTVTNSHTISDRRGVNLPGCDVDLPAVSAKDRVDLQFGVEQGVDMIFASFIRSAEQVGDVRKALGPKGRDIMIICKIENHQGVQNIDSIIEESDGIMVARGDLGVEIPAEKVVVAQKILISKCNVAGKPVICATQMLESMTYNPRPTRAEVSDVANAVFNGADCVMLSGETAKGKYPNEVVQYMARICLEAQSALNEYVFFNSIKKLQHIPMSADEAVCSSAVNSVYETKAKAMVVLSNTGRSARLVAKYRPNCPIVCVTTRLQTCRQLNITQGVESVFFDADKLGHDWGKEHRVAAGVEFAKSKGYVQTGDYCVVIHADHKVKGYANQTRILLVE
Method in brief: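 Compounds are tested as eight-point concentration series. Reactions contain 0.2 nM LmPYK E451W, 0.5 mM PEP, 0.1 mM ADP, 7 mM MgCl2 and 50 mM KCl at pH 7.2, run 1 h at room temperature, then read by PKLight luminescence.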

[14] = molecular target: Pyruvate kinase PKM (Homo sapiens) (UniProt P14618); assay: qHTS Assay for Activators of Human Muscle Pyruvate Kinase (AID 954; active = well fitted curve in the direction sought with a large enough effect, not every such curve was filed as active;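 also: 0% = uninhibited enzyme and -100% = no enzyme or full thiadiazolimine inhibition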)
Method in brief: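 Purified human PKM2 (0.1 nM) with 0.5 mM PEP (Km) and 0.1 mM ADP in 50 mM imidazole pH 7.2, KCl, MgCl2, 1 h at room temperature; ATP formed read by coupled luciferase luminescence. Normalized to no-enzyme/110 uM thiadiazolimine inhibition; 0.3 nM enzyme column for activation.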

[15] = molecular target: Alpha-galactosidase A (Homo sapiens) (UniProt P06280); assay: Counterscreen for Glucocerebrosidase Inhibitors: qHTS Assay for Human alpha-Galactosidase at pH 4.5 (AID 992); also: 0% is about no effect
Chain of Alpha-galactosidase A (Homo sapiens) (P06280 whole entry, looked up): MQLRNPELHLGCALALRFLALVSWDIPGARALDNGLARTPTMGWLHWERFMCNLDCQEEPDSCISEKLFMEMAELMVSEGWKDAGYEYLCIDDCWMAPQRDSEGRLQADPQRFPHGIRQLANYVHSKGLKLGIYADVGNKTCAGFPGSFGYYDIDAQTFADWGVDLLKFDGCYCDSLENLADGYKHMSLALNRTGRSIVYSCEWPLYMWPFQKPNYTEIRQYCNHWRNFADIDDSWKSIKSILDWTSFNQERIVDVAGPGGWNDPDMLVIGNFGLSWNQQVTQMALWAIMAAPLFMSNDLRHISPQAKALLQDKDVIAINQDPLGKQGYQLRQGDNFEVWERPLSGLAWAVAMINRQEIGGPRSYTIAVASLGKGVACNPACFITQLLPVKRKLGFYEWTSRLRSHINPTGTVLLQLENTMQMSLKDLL
Method in brief: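 Human enzyme (2 nM) with 80 uM 4-methylumbelliferyl alpha-D-galactopyranoside in 50 mM citric acid, 0.005% Tween-20, pH 4.5, 20 min at room temperature. Compounds 0.7 nM–77 uM; fluorescence Ex 365/Em 440 after pH 10 stop; AC50 from Hill fits.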

[16] = molecular target: alpha-glucosidase (Oryza sativa, rice) (UniProt Q653V4); assay: Counterscreen for Glucocerebrosidase Inhibitors: qHTS Assay for Rice alpha-Glucosidase at pH 5.0 (AID 997);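 also: 0% = full activity with enzyme and -100% = basal without enzyme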
Method in brief: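 Rice alpha-glucosidase (4 nM final) with 400 uM 4-methylumbelliferyl-alpha-D-glucopyranoside in citrate buffer pH 5.0, 20 min at room temperature, stopped at pH 10; fluorescence 365/440 nm, compounds 0.7 nM–77 uM, AC50 from Hill fits.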

[17] = measured here: cell count channel max response
[18] = measured here: lipid channel max response

C1=C(CN2CCOCC2)COc2c1cccc2OC[C@@H]1CNCCO1
inactive: Potency [2] > 46 µM | Potency [3] > 46 µM | Potency [4] | Potency [5] | activity change, negative = inhibition [6] 0.797% | Potency [7] | Potency [8] | Potency [9] | Potency [10]
5.43%: max response [6, 17]
3.99%: max response [6, 18]
active: Potency [1] 12.6 µM

C[C@@H]1Nc2ccc(Cl)cc2S(=O)(=O)N1
inactive: Potency [2] > 46 µM | Potency [3] > 46 µM | Potency [4] | Potency [11] | activity change, negative = inhibition [6] 6.73% | Potency [7] | Potency [8] | Potency [9] | Potency [10]
-1.71%: max response [6, 17]
3.08%: max response [6, 18]

N[C@@H](C(=O)O)c1ccc(C(=O)O)c(C(=O)O)c1
-0.754% and -2.49% and 18.8%: max response [6, 18]
-4.21% and -1.65% and 13.2%: max response [6, 17]
inactive: Potency [1] | Potency [2] > 46 µM | Potency [3] > 46 µM | Potency [4] | Potency [11] | activity change, negative = inhibition [6] 1.89% and 0.925% and 9.39% | Potency [7] | Potency [8] | Potency [9] | Potency [10]

N[C@H](C(=O)O)c1ccc(C(=O)O)c(O)c1
-17.3%: max response [6, 18]
inactive: Potency [2] > 46 µM | Potency [3] > 46 µM | Potency [4] | activity change, negative = inhibition [6] 2.68% | Potency [7] | Potency [8] | Potency [10]
active: Potency [9] 26.7 µM
-19.5%: max response [6, 17]

O=C1C(c2ccccn2)=[N+]([O-])c2ccccc21
active: Potency [1] 0.158 µM
inactive: Potency [2] > 46 µM | Potency [3] > 46 µM | Potency [4] | Potency [11] | activity change, negative = inhibition [6] 3.2% | Potency [8] | Potency [9] | Potency [10]
22.9%: max response [6, 18]
20%: max response [6, 17]

C[C@](N)(COP(=O)(O)O)C(=O)O
active: Potency [10] 31.6 µM
16.3%: max response [6, 17]
inactive: Potency [2] > 46 µM | Potency [3] > 46 µM | Potency [4] | activity change, negative = inhibition [6] 4.7% | Potency [7] | Potency [8] | Potency [9]
21.4%: max response [6, 18]

NC(=O)CCCCn1ccc(NC(N)=NCC(F)(F)F)n1
inactive: Potency [2] > 46 µM | Potency [3] > 46 µM | Potency [4] | activity change, negative = inhibition [6] 1.74% | Potency [7] | Potency [8] | Potency [9] | Potency [10]
5.7%: max response [6, 17]
6.79%: max response [6, 18]

CC(C)(C)c1ccc(S(=O)(=O)/C=C\C#N)cc1
5.78%: max response [6, 17]
active: Potency [1] 3.98 µM and 1.58 µM | Potency [6] 31.6 µM
-82.4%: max response [6, 18]
inactive: Potency [2] > 46 µM | Potency [3] > 46 µM | Potency [11] | outcome [12] | Potency [5] | Potency [13] | outcome [14] | outcome [15] | outcome [16] | Potency [8] | Potency [9] | Potency [10]

N[C@@H](Cn1cc(F)c(=O)[nH]c1=O)C(=O)O
inactive: Potency [2] > 46 µM | Potency [3] > 46 µM | Potency [4] | activity change, negative = inhibition [6] -2.96% | Potency [7] | Potency [8] | Potency [9] | Potency [10]
14.7%: max response [6, 18]
17.5%: max response [6, 17]

CC[N+](C)(CC)CC(=O)Nc1c(C)cccc1C
-8.79%: max response [6, 18]
inactive: Potency [2] > 46 µM | Potency [3] > 46 µM | Potency [4] | Potency [11] | activity change, negative = inhibition [6] 0.67% | Potency [7] | Potency [8] | Potency [9] | Potency [10]
-9.49%: max response [6, 17]
